Rows were chosen to be rich in hits. Some 4.4% of all compounds tested hit in one or more screens of this group.
tim10-1 inh: growth inhibitors of tim10-1 mutant yeast. inhibition, % at 20 µM. 330,000 compounds, 2.2% hits. S. cerevisiae tim10-1 ts strain growth, BacTiter-Glo, 24 h. AID 463190;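 active means inhibition of at least 40%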;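 further: mutant grown at 25 °C; 0% = DMSO wells with yeast and 100% = wells holding no yeast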
PfHsp90 yeast 2: inhibits growth of yeast expressing Plasmodium falciparum Hsp90; 310,000 compounds, 0.32% hits; S. cerevisiae expressing PfHsp90, BacTiter-Glo ATP, 48 h; yeast lacking PDR1 and PDR3 efflux regulators; inhibition, % at 9.4 µM;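 active means every replicate shows inhibition above about 80%, whatever the replicate mean, limit read from the data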;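 further: 0% = DMSO neutral controls and 100% = 20 µM radicicol positive controls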
tim23-1 inh: inhibits growth of tim23-1 mutant yeast | AID 463212 | 330,000 compounds, 1.3% hits | S. cerevisiae tim23-1 growth, BacTiter-Glo luminescence, 24 h | inhibition, % at 20 µM;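 active means growth inhibition of the mutant yeast at or above 50%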;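 further: temperature-sensitive mutant grown at 25 °C; plate controls were DMSO-treated mutant yeast for no effect and medium wells lacking yeast for full effect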
TIM10 inh: growth inhibitors of TIM10 yeast strain; S. cerevisiae TIM10 strain growth, BacTiter-Glo luminescence, 24 h; inhibition, % at 10 µM; AID 463195; 330,000 compounds, 1.4% hits;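 active means inhibition of 40% or more at the single tested concentration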;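 further: wild-type TIM10 isogenic control strain grown at permissive 25 °C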
SKKanGAS inh: inhibitors of SKKanGAS S. pyogenes growth in kanamycin (SK-promoter or general growth effect) | BacTiter-Glo, 6 h | inhibition, % at 7.5 µM | 300,000 compounds, 1.3% hits | AID 1662;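 active means mean replicate score, as percent of positive control median, at least 50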;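 further: strain carries kanamycin resistance gene driven by streptokinase promoter and grows in 40 µg/ml kanamycin; loss of luminescence reflects streptokinase promoter inhibition or plain growth inhibition; 0% = median of DMSO wells and 100% = positive control at its reference dose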
* = called active by the depositor; ? = inconclusive; / = not tested or not shown.

SMILES	tim10-1 inh	PfHsp90 yeast 2	tim23-1 inh	TIM10 inh	SKKanGAS inh
Cc1cccc(NC(=O)c2nc[nH]c2C(=O)N[C@@H](Cc2ccccc2)C(=O)OC(C)(C)C)c1	11	1	25	11	98*
COc1ccc(OC)c(/C=C/c2ccc3cccc(O)c3n2)c1	35	-13	33	1	90*
COc1ccc2cc(S(=O)(=O)NCc3cccnc3)ccc2c1	-1	-9	2	-6	-18
Cc1ccc(NC(=O)c2ccc(C#CC3(O)CCCCC3)cc2)cc1C	14	/	3	2	51*
CC(C)C[C@H](NC(=O)c1[nH]cnc1C(=O)N[C@H](C)c1ccccc1)C(=O)OCc1ccccc1	12	-7	12	-2	73*
Cn1cc(/C=N/NC(=O)COc2ccccc2[N+](=O)[O-])c2ccccc21	29	-3	14	25	-14
O=C(Oc1ccc(Cl)c2cccnc12)c1cccnc1	25	112*	29	7	68*
Cc1ccc(N(C)S(=O)(=O)c2ccc3c(c2)CC(C)N3C(=O)C2CC2)cc1 (centres undefined)	32	-21	41	17	102*
Cc1cccc2sc(NC(=O)c3ccc(NS(=O)(=O)c4cccs4)cc3)nc12	16	-10	18	0	79*
O=C(/C=C/c1ccco1)NC(=S)Nc1ccc(N2CCOCC2)c(Cl)c1	-2	28	-6	4	87*
O=C(NCc1ccccc1)c1cc(-c2cccs2)on1	6	-5	11	-7	-6
CNc1nc(-c2ccccc2)nnc1C(F)(F)F	-3	7	9	2	6
CCOc1ccc2ccccc2c1C1NC(=O)NC(C)=C1C(=O)OCCOC (centres undefined)	8	10	16	6	-1
Clc1cc(CSc2ccccc2)nc(-c2ccccc2)n1	5	10	-5	3	58*
CC1=C(C(=O)OCCCBr)C(c2ccc3c(c2)OCO3)NC(=O)N1 (centres undefined)	1	9	2	-3	-4
Cc1ccccc1OCC(=O)Nc1ccc(C(=O)Nc2ccccc2C(=O)O)cc1	-12	16	3	13	59*
O=C(Nc1nc(-c2ccccn2)cs1)c1ncc(Cl)c(Cl)c1Cl	30	110*	-34	-13	98*
CC(=O)c1ccc(N(C(=O)c2csnn2)C(C(=O)NC2CCCC2)c2ccccc2)cc1 (centres undefined)	10	6	7	-10	-3
O=C(COc1ccc(Cl)cc1Cl)Nc1ccc(CN2CCOCC2)cc1	6	15	10	-8	103*
CCc1nnc(SCC(=O)Nc2ccc(F)cc2)o1	10	-13	13	1	-3
O=C(NC(CO)Cc1ccc([N+](=O)[O-])cc1)C(Cl)Cl (centres undefined)	-5	-15	8	8	97*
Cc1ccc(N=Cc2cccc(O)c2O)c(C)c1	36	-47	42	28	57*
Cc1nnc(NC(=O)c2ccc(S(=O)(=O)N3CC(C)CC(C)C3)cc2)o1 (centres undefined)	21	9	2	9	54*
CCCCNC(=S)N(C)/N=C/c1sc(N2CCCCC2)nc1-c1cccs1	28	/	16	18	-4
CC(C)(CO)NC(=O)c1ccc2nc(Cc3cccc(Cl)c3)oc2c1	5	8	18	-6	3
SMILES	tim10-1 inh	PfHsp90 yeast 2	tim23-1 inh	TIM10 inh	SKKanGAS inh
COc1ccc(C(=O)O/N=C(/c2ccccc2)c2ccncc2)cc1OC	14	13	29	35	4
c1ccc2c(c1)OC(CCCN1CCCCC1)c1ccccc1S2 (centres undefined)	18	2	-18	6	-3
Cc1ccc(C)c2c1cc(C)c1nnc(SCC(=O)c3cccs3)n12	-15	-3	11	-34	0
NC(=O)NC(=O)COC(=O)/C=C/c1cccs1	0	-9	16	-15	-1
O=[N+]([O-])c1ccc(-c2cnc(SC(c3ccccc3)c3ccccc3)[nH]2)cc1	-6	14	0	5	62*
O=C(NC1CCCC1)C1CCN(C(=O)c2ccccc2Cl)CC1	-6	-12	5	-4	0
O=C1/C(=C/c2ccc(N3CCOCC3)o2)SC(=Nc2ccccc2)N1CCc1c[nH]c2ccccc12	5	142*	28	12	25
COc1cc(Br)c(/C=C/c2ccc3cccc(O)c3n2)cc1OC	26	-9	6	12	85*
CC1=CC(C)(C)Nc2ccc(OC(=O)CN3C(=O)c4cccc5cccc(c45)C3=O)cc21	/	-13	/	/	3
CC(C)c1ccc(-c2nc(N3CCCC3)nc3n[nH]c(N)c23)cc1	7	13	10	12	53*
CC(NC(=O)c1ccc(Br)cc1)c1ccc2c(c1)CCCC2 (centres undefined)	1	105*	-17	-37	27
Cn1cnc2cc(NCc3cccs3)ccc21	6	/	20	-10	13
CC(C)c1ccc(-c2nc(N3CCCCCC3)nc3n[nH]c(N)c23)cc1	14	/	10	22	26
O=C(O)C1(c2ccccc2)CCN(S(=O)(=O)c2ccc(Cl)cc2)CC1	-1	23	4	-3	0
COc1ccc(-c2sc3ccccc3c2-c2ccc(O)cc2)cc1	-11	?	35	35	/
CCc1ccc(Nc2n[n+](-c3ccccc3)c(-c3c(Cl)cccc3Cl)s2)cc1	10	-3	-2	-6	88*
CC1CCCC(C)N1c1nnc(NC(=O)c2cc(-c3ccc(Br)cc3)on2)s1 (centres undefined)	9	-2	20	9	51*
O=C(COC(=O)c1n[nH]c(=O)c2ccccc12)c1ccccc1	21	4	9	7	-2
C=CCc1cc(/C=C2/NC(=O)N(CC)C2=O)cc(OCC)c1OCc1ccc(C(=O)O)cc1	14	-6	12	11	61*
O=C(Nc1ccc(Br)cc1C(=O)O)c1ccc2c(c1)C(=O)N(Cc1ccccc1)C2=O	19	/	25	9	76*
COc1ccc(-c2csc(NCCn3c(C)nc4cc(C(F)(F)F)ccc43)n2)cc1	15	4	47	13	/
